Where “and” joins values, the source holds several entries; their conditions need not be identical. Equal entries are not always repeated. ± gives the standard deviation of the averaged measurements.
System: SW480
Assay: cell viability (CellTiter-Glo) relative to plate median (fraction of plate median); higher = more viable cells
Conditions: 5 µM; treatment time 24 h; reporter: 7TFP
How it was run: (§1)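 Cells were seeded in 384-well plates; these were colorectal cancer lines stably transduced with lentiviral 7TFP or TCF4/Wnt firefly luciferase reporters. After 24 h, library compounds went in at a final 5 µM, and exposure lasted 24 h. Parallel plates were then read for firefly luciferase or CellTiterGlo luminescence, each well normalised to its plate median, with two independent replicates averaged.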

| Compound | cell viability |
| --- | --- |
| N[C@@H](C(=O)N[C@@H]1C(=O)N2C(C(=O)O)=C(Cl)CS[C@H]12)c1ccccc1 | 0.953 ± 0.028 |
| COc1ccc(OC)c(C(O)CNC(=O)CN)c1 (configuration not stated) | 1.03 ± 0.035 |
| COc1ccc(-c2cc(=O)c3c(O)c(OC)c(O[C@@H]4O[C@H](CO[C@@H]5O[C@@H](C)[C@H](O)[C@@H](O)[C@H]5O)[C@@H](O)[C@H](O)[C@H]4O)cc3o2)cc1 | 0.897 ± 0.056 |
| O=c1[nH]cc(F)c(=O)[nH]1 | 1.11 ± 0.014 |
| O=C(CCCCCCCCCCCCC1CCCC1)Nc1ccc(S(=O)(=O)c2ccc(NC(=O)CCCCCCCCCCCCC3CCCC3)cc2)cc1 | 1.03 ± 0.028 |
| CC(=O)OCC1=C(C(=O)O)N2C(=O)[C@@H](NC(=O)Cc3cccs3)[C@H]2SC1 | 1.03 ± 0.028 |
| C[C@H](CCC(=O)O)[C@H]1CC[C@H]2[C@@H]3C(=O)C[C@@H]4CC(=O)CC[C@]4(C)[C@H]3CC(=O)[C@]12C | 0.912 and 0.967 |
| C[C@@H]1O[C@@H]1P(=O)(O)O | 1.06 ± 0.028 |
| NC[C@@H]1O[C@H](O[C@H]2[C@@H](O)[C@H](O[C@@H]3[C@@H](O)[C@H](N)C[C@H](N)[C@H]3O[C@H]3O[C@H](CO)[C@@H](O)[C@H](O)[C@H]3N)O[C@@H]2CO)[C@H](N)[C@@H](O)[C@@H]1O | 1.065 ± 0.0071 |
| NCC[C@H](O)C(=O)N[C@@H]1C[C@H](N)[C@@H](O[C@H]2O[C@H](CN)[C@@H](O)[C@H](O)[C@H]2O)[C@H](O)[C@H]1O[C@H]1O[C@H](CO)[C@@H](O)[C@H](N)[C@H]1O | 0.995 ± 0.036 |
| CC1COc2c(N3CCN(C)CC3)c(F)cc3c(=O)c(C(=O)O)cn1c23 (configuration not stated) | 0.91 ± 0.0099 |
| COc1cccc2c1C(=O)c1c(O)c3c(c(O)c1C2=O)C[C@@](O)(C(=O)CO)C[C@@H]3O[C@H]1C[C@H](N)[C@H](O)[C@H](C)O1 | 1.08 ± 0.035 |
| C[C@H]1[C@H]2CC[C@H]3[C@@H]4CC=C5C[C@@H](N(C)C)CC[C@]5(C)[C@H]4CC[C@]23CN1C | 0.984 ± 0.021 |
| COc1ccc2[nH]c([S+]([O-])Cc3ncc(C)c(OC)c3C)nc2c1 (configuration not stated) | 0.978 ± 0.06 |
| CCc1nc(N)nc(N)c1-c1ccc(Cl)cc1 | 1.02 ± 0.021 |
| NC(Cn1ccc(=O)c(O)c1)C(=O)O (configuration not stated) | 0.989 ± 0.044 |

| Compound | cell viability |
| --- | --- |
| Nc1nc(F)nc2c1ncn2[C@@H]1O[C@H](COP(=O)(O)O)[C@@H](O)[C@@H]1O | 0.972 ± 0.054 |
| CC(C)CC1NC(=O)C(NC(=O)c2ncccc2O)C(C)OC(=O)C(c2ccccc2)N(C)C(=O)C(C)NC(=O)C(C(C)C(C)C)N(C)C(=O)CN(C)C(=O)C2CCCN2C1=O (single isomer, unassigned; isomere) [Neoviridogrisein II (Isomere)] | 1.02 ± 0.03 |
| COC(=O)N/N=C/c1c[n+]([O-])c2ccccc2[n+]1[O-] | 0.974 ± 0.021 |
| NNCCc1ccccc1 | 0.98 ± 0.042 |
| Clc1ccc(C(c2ccccc2Cl)C(Cl)Cl)cc1 (configuration not stated) | 0.981 ± 0.041 |
| CCCCCC(=O)Cc1cc(O)cc(O)c1C(=O)Oc1cc(CC(=O)CCCCC)c(C(=O)O)c(OC)c1 | 0.966 ± 0.012 |
| CC1CC2C3CCC4=CC(=O)C=CC4(C)C3(F)C(O)CC2(C)C1C(=O)CO (configuration not stated) | 0.939 ± 0.026 |
| CCOc1ccc2nc(S(N)(=O)=O)sc2c1 | 0.961 ± 0.014 |
| CC(=O)NS(=O)(=O)c1ccc(N)cc1 | 1.05 ± 0.057 |
| CC(=O)OC1CCC2(O)CC1(C)CCC1C2CC1(C)C (configuration not stated) | 1.05 |
| Cc1oc(=O)c2c(O)cccc2c1CO [8-Hydroxy-4-hydroxymethyl-3-methyl-isocumarin] | 0.98 ± 0.021 |
| C(=C\c1ccccc1)/CN1CCN(C(c2ccccc2)c2ccccc2)CC1 | 1.035 ± 0.0071 |
| COc1c2occc2cc2ccc(=O)oc12 | 1.05 ± 0.014 |
| COc1ccc2c(c1)OC/C(=C/c1ccc(O)c(O)c1)C2=O | 0.986 ± 0.035 |
| CC(=O)[C@H]1CC[C@H]2[C@@H]3CC=C4C[C@@H](O)CC[C@]4(C)[C@H]3CC[C@]12C | 0.956 ± 0.028 |
| COc1cc(OC)c(C(C)=O)c(O)c1C | 1.045 ± 0.0071 |

System: DLD1
Assay: TCF/Wnt firefly luciferase reporter signal relative to plate median (fraction of plate median); higher = higher Wnt reporter signal
Conditions: 5 µM; treatment time 24 h; reporter: 7TFP
How it was run: as §1

| Compound | TCF/Wnt firefly luciferase reporter signal |
| --- | --- |
| S=P(N1CC1)(N1CC1)N1CC1 | 0.975 ± 0.03 |
| C#C[C@]1(O)CC[C@H]2[C@@H]3CCC4=C(CCC(=O)C4)[C@H]3CC[C@@]21C | 1.07 ± 0.13 |
| N=C(N)NCCCCN | 1.02 ± 0.04 |
| CS(=O)(=O)c1ccc(C2=C(c3ccccc3)C(=O)OC2)cc1 | 1.19 ± 0.092 |
| CCC(=O)O[C@@H]1[C@@H](OC2C(C)/C=C/C(=O)OC(C)C(CO[C@@H]3O[C@H](C)[C@@H](OC(=O)CC)[C@@H](OC)[C@H]3OC)C3OC3/C=C/C(=O)C(C)(O)CC2C)O[C@@H](C)C[C@H]1OC (some centres not stated) [Chalcomycin B] | 1.14 ± 0.12 |
| CC(=O)O[C@@H]1C[C@@]2(C)C(CC[C@@H]2C(C)=O)C2CCC3=CC(=O)CC[C@]3(C)C21 (some centres not stated) | 1.02 ± 0.031 |
| O=C(O)CN1C(=O)c2cccc3cccc(c23)C1=O | 0.964 ± 0.12 |
| C=C1c2c(Cl)ccc(O)c2C(=O)C2=C(O)[C@]3(O)C(=O)C(C(N)=O)=C(O)[C@@H](N(C)C)[C@@H]3[C@@H](O)[C@H]12.O=C(O)c1cc(S(=O)(=O)O)ccc1O | 1.05 ± 0.25 |
| N[C@@H](C(=O)N[C@@H]1C(=O)N2C(C(=O)O)=C(Cl)CS[C@H]12)c1ccccc1 | 0.897 ± 0.079 |
| COc1ccc(OC)c(C(O)CNC(=O)CN)c1 (configuration not stated) | 1.06 ± 0.2 |
| COc1ccc(-c2cc(=O)c3c(O)c(OC)c(O[C@@H]4O[C@H](CO[C@@H]5O[C@@H](C)[C@H](O)[C@@H](O)[C@H]5O)[C@@H](O)[C@H](O)[C@H]4O)cc3o2)cc1 | 1.07 ± 0.035 |
| O=c1[nH]cc(F)c(=O)[nH]1 | 1.01 ± 0.13 |
| O=C(CCCCCCCCCCCCC1CCCC1)Nc1ccc(S(=O)(=O)c2ccc(NC(=O)CCCCCCCCCCCCC3CCCC3)cc2)cc1 | 1.01 ± 0.12 |
| CC(=O)OCC1=C(C(=O)O)N2C(=O)[C@@H](NC(=O)Cc3cccs3)[C@H]2SC1 | 0.953 ± 0.016 |
| C[C@H](CCC(=O)O)[C@H]1CC[C@H]2[C@@H]3C(=O)C[C@@H]4CC(=O)CC[C@]4(C)[C@H]3CC(=O)[C@]12C | 0.894 and 1.06 |
| C[C@@H]1O[C@@H]1P(=O)(O)O | 1.03 ± 0.028 |
| NC[C@@H]1O[C@H](O[C@H]2[C@@H](O)[C@H](O[C@@H]3[C@@H](O)[C@H](N)C[C@H](N)[C@H]3O[C@H]3O[C@H](CO)[C@@H](O)[C@H](O)[C@H]3N)O[C@@H]2CO)[C@H](N)[C@@H](O)[C@@H]1O | 0.901 ± 0.043 |
| NCC[C@H](O)C(=O)N[C@@H]1C[C@H](N)[C@@H](O[C@H]2O[C@H](CN)[C@@H](O)[C@H](O)[C@H]2O)[C@H](O)[C@H]1O[C@H]1O[C@H](CO)[C@@H](O)[C@H](N)[C@H]1O | 0.821 ± 0.11 |
| CC1COc2c(N3CCN(C)CC3)c(F)cc3c(=O)c(C(=O)O)cn1c23 (configuration not stated) | 0.93 ± 0.075 |
| COc1cccc2c1C(=O)c1c(O)c3c(c(O)c1C2=O)C[C@@](O)(C(=O)CO)C[C@@H]3O[C@H]1C[C@H](N)[C@H](O)[C@H](C)O1 | 1.09 ± 0.099 |

| Compound | TCF/Wnt firefly luciferase reporter signal |
| --- | --- |
| C[C@H]1[C@H]2CC[C@H]3[C@@H]4CC=C5C[C@@H](N(C)C)CC[C@]5(C)[C@H]4CC[C@]23CN1C | 0.9855 ± 0.00071 |
| COc1ccc2[nH]c([S+]([O-])Cc3ncc(C)c(OC)c3C)nc2c1 (configuration not stated) | 1.09 ± 0.05 |
| CCc1nc(N)nc(N)c1-c1ccc(Cl)cc1 | 1.1 ± 0.23 |
| NC(Cn1ccc(=O)c(O)c1)C(=O)O (configuration not stated) | 0.85 ± 0.016 |
| Nc1nc(F)nc2c1ncn2[C@@H]1O[C@H](COP(=O)(O)O)[C@@H](O)[C@@H]1O | 0.926 ± 0.018 |
| CC(C)CC1NC(=O)C(NC(=O)c2ncccc2O)C(C)OC(=O)C(c2ccccc2)N(C)C(=O)C(C)NC(=O)C(C(C)C(C)C)N(C)C(=O)CN(C)C(=O)C2CCCN2C1=O (single isomer, unassigned; isomere) [Neoviridogrisein II (Isomere)] | 0.918 ± 0.1 |
| COC(=O)N/N=C/c1c[n+]([O-])c2ccccc2[n+]1[O-] | 0.919 ± 0.064 |
| NNCCc1ccccc1 | 1.26 ± 0.2 |
| Clc1ccc(C(c2ccccc2Cl)C(Cl)Cl)cc1 (configuration not stated) | 1.11 ± 0.021 |
| CCCCCC(=O)Cc1cc(O)cc(O)c1C(=O)Oc1cc(CC(=O)CCCCC)c(C(=O)O)c(OC)c1 | 1.07 ± 0.15 |
| CC1CC2C3CCC4=CC(=O)C=CC4(C)C3(F)C(O)CC2(C)C1C(=O)CO (configuration not stated) | 1.05 |
| CCOc1ccc2nc(S(N)(=O)=O)sc2c1 | 0.704 ± 0.088 |
| CC(=O)NS(=O)(=O)c1ccc(N)cc1 | 1.01 ± 0.22 |
| CC(=O)OC1CCC2(O)CC1(C)CCC1C2CC1(C)C (configuration not stated) | 0.9135 ± 0.0064 |
| Cc1oc(=O)c2c(O)cccc2c1CO [8-Hydroxy-4-hydroxymethyl-3-methyl-isocumarin] | 1.01 ± 0.13 |
| C(=C\c1ccccc1)/CN1CCN(C(c2ccccc2)c2ccccc2)CC1 | 1.17 ± 0.11 |
| COc1c2occc2cc2ccc(=O)oc12 | 1.09 ± 0.21 |
| COc1ccc2c(c1)OC/C(=C/c1ccc(O)c(O)c1)C2=O | 0.944 ± 0.033 |
| CC(=O)[C@H]1CC[C@H]2[C@@H]3CC=C4C[C@@H](O)CC[C@]4(C)[C@H]3CC[C@]12C | 1.1 ± 0.05 |
| COc1cc(OC)c(C(C)=O)c(O)c1C | 0.94 ± 0.11 |
